Screens: PubChem, National Center for Advancing Translational Sciences (NCATS)
Shown is part of a subset that was picked to be rich in hits.
NS1 inh = qHTS Assay for Inhibitors of Influenza NS1 Protein Function; actives 0.4% (n = 270,000); AID 2326, 2010; Potency, µM (highest dose often 46.1 µM), for the others: top-dose activity, positive = more growth; calls by dose curve; further: potency means the concentration at half of the fitted maximal effect; actives are rising curves; nearly all actives have a fitted effect of over 50% in size
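Growth recovery, yeast-based: influenza A NS1 expressed in S. cerevisiae causes slow growth, and suppressors are detected by OD600. The parent strain without NS1 is used as positive control.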
AmpC inh detg = qHTS Inhibitors of AmpC Beta-Lactamase (assay with detergent); AmpC hydrolysis of nitrocefin, absorbance 480 nm, 0.01% Triton; actives 0.041% (n = 370,000); Potency, µM (series often up to 114 µM), inactives show at the top dose activity change, negative = inhibition, hits mostly inhibitors;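 further: potency means the concentration at half of the fitted maximal effect; 0% = no-compound wells and -100% = no-enzyme wells; nearly all actives have a fitted effect of over 25% in size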
Target sequence (P00811 whole entry, looked up): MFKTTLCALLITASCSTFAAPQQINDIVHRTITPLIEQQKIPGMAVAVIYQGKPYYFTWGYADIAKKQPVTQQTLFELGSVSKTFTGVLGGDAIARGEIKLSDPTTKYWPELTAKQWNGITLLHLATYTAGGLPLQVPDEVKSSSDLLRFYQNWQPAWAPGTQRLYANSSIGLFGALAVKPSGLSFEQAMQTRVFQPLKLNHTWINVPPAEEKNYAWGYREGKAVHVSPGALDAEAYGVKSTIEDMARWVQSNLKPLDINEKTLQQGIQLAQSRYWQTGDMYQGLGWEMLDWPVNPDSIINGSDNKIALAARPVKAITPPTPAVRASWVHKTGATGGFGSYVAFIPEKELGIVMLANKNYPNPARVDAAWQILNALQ
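AmpC (5.3 nM in the dispensed reagent) in 20 mM phosphate pH 7.0 with 0.01% (detergent screen) or 0.0001% Triton X-100 was preincubated with compounds for 15 min at room temperature. Nitrocefin was then added from an 800 uM solution, and hydrolysis was followed at 480 nm.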
Shiga toxin inh = A qHTS for Small Molecule Inhibitors of Shiga Toxin | Vero cells, Shiga toxin protein synthesis inhibition reporter | inhibition, % at 38.7 µM | actives 9.2% (n = 290,000) | AID 2315, 2010; in the data active means inhibition mostly above about 28%, no sharp cut-off; inactive means mostly below about 43%; further: 0% is about no effect
CHX counter = Cycloheximide Counterscreen for Small Molecule Inhibitors of Shiga Toxin; cell reporter, cycloheximide protein synthesis inhibition counterscreen; max response, %; actives 12% (n = 300,000); in the data active means max response mostly above about 13%, no sharp cut-off; inactive means mostly below about 14%; further: read at 38.3 µM for the half of the compounds with a filed dose; 0% is about no effect
AmpC no deterg = qHTS Inhibitors of AmpC Beta-Lactamase (assay without detergent) | P00811 | AmpC nitrocefin hydrolysis, absorbance 480 nm, 0.0001% Triton | Potency, µM (top dose mostly 57.1 µM), for the others: at the top dose activity change, negative = inhibition, actives largely listed as inhibitors | actives 0.52% (n = 330,000) | AID 485341, 2010;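 further: potency means the concentration at half of the fitted maximal effect; plate controls were no compound for no effect and no enzyme for full effect; nearly all actives have a fitted effect of over 20% in size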
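20 mM phosphate pH 7.0 + 0.01% (detergent screen) or 0.0001% Triton X-100; 5.3 nM AmpC reagent; cpd preinc 15 min RT; nitrocefin (800 uM stock) to start; A480 q20 s × 4 min; Activity was normalised to no-enzyme and no-compound control wells.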
* marks the source's active call; other numbers are inactive results; u = inconclusive; x = no result shown; [ ] = remark or other dose. Unless noted, the call rests on the fitted dose curve; in most records, active means well fitted curve in the direction sought with a large enough effect; inconclusive means small, poorly fitted or top-dose-only effect, or another doubt; inactive means no such curve, though single readings can be large; an effect the other way counts as inactive or inconclusive.

SMILES	NS1 inh	AmpC inh detg	Shiga toxin inh	CHX counter	AmpC no deterg
CC(=O)c1ccc(NC(=O)CN(C)S(=O)(=O)c2cccc3nsnc23)cc1	x	0%	x	x	x
N#Cc1ccccc1NS(=O)(=O)c1cc2c3c(c1)CCN3C(=O)CC2	x	-17%	x	x	3%
NC(=O)c1cc([N+](=O)[O-])c(Cl)cc1NCc1ccccn1	x	-7%	x	x	-9%
O=C(NCCc1c[nH]c2ccccc12)c1c(Cl)nc2sccn12	7%	-6%	44	23*	-9%
OC(COc1ccc2cc(Br)ccc2c1)CN1CCOCC1 (stereo not drawn)	-16%	-11%	37*	11	170%
O=C(/C=C/c1cccs1)NC1CC1	x	-13%	19	19*	-18%[11.4 µM]
COc1cc2oc(=O)c(CC(=O)N3CCCCC3)c(C)c2cc1OC	x	-4%	x	x	x
CC(=O)c1sc(NC(=O)c2ccc(F)c(F)c2)nc1C	-17%	2%	41	9	-17%
c1ccc(N2CCN(Cc3nnc(-c4ccc5c(c4)OCO5)o3)CC2)cc1	x	13%	x	x	x
O=C(O)[C@@H](Br)[C@@H](Br)c1ccccc1[N+](=O)[O-]	2%	x	x	x	x
CC(C)(C)NC(=O)c1cc2c(ccc3ccccc32)oc1=O	-2%	u	x	27*	1%
COc1ccccc1Oc1ncnc2c1cnn2-c1ccccc1	x	-3%	117*	43*	40%
O=C(CSc1nnc(-c2ccc(OC(F)F)cc2)o1)N1CCOCC1	-13%	-6%	82*	21*	-8%
